Test results reported in PubChem BioAssay (EPA / NIEHS).
Active and inactive are the calls of the source. Rule for the calls: active = hit-call score of the fitted dose curve at least 0.9, where 1 is the maximum; inactive = score below 0.9.

Read-out: Heat shock 70 kDa protein 1 (HSPA1A), gene 3303
Test: LTEA_HepaRG_HSPA1A: Life Technologies and Expression Analysis (LTEA) Assay for Heat shock 70 kDa protein 1 (HSPA1A) using HepaRG (AID 2283502)
Settings: mRNA level, 48 h; actives raise or lower the signal
Summary of the method: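 An oxidative-stress marker readout: HepaRG cells treated 48 h in duplicate with an eight-point series (highest 100 uM) had HSPA1A mRNA quantified by TaqMan qRT-PCR. Activity was fitted in both directions using 0.5% DMSO as baseline.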

SMILES	outcome	AC50
COc1cc2c(c(OC)c1OC)-c1ccc(OC)c(=O)cc1[C@@H](NC(C)=O)CC2	inactive	–
CCn1nc(C)c2c1C(=O)NCC(c1ccc(O)cc1)=N2	inactive	–
CCCCCCCCCC	inactive	–
O=C(O)c1ccc2c(c1)nc(C(=O)NC1CCN(C3CC3)CC1)n2Cc1cc(-c2ccc(Cl)s2)on1	inactive	–
Nc1ccn([C@@H]2O[C@H](CO)[C@@H](O)[C@@H]2O)c(=O)n1	inactive	–
NC(=O)NN=Cc1ccc([N+](=O)[O-])o1	inactive	–
OC(Cn1cncn1)(Cn1cncn1)c1ccc(F)cc1F	inactive	–
OCc1ccccc1	inactive	–
NNC(=O)c1ccncc1	inactive	–
CCc1ccc(O)c(C(C)(C)C)c1	inactive	–
CCOC(N)=O	inactive	–
CC(C)CCCCCCOC(=O)C1CCCCC1C(=O)OCCCCCCC(C)C (centres undefined)	inactive	–
c1ccc(C(O[C@@H]2CCCN(CCc3ccc4c(c3)OCO4)C2)c2ccccc2)cc1	–	80.4 µM (active)
CC(C)C(=O)Nc1ccc([N+](=O)[O-])c(C(F)(F)F)c1	inactive	–
NC(=O)N(O)[C@@H]1COc2cc(OCc3ccccc3)ccc21	inactive	–
O=c1[nH]cnc2c1ncn2[C@H]1CC[C@@H](CO)O1	inactive	–
NC(N)=O	inactive	–

SMILES	outcome	AC50
COCc1nnc(-c2ccc[n+]([O-])c2)n1-c1c(Cl)c(Cl)cc2[nH]c(=O)c(=O)[nH]c12	inactive	–
OC[C@H]1O[C@@H]2O[C@H]3[C@H](O)[C@@H](O)[C@@H](O[C@H]4[C@H](O)[C@@H](O)[C@@H](O[C@H]5[C@H](O)[C@@H](O)[C@@H](O[C@H]6[C@H](O)[C@@H](O)[C@@H](O[C@H]7[C@H](O)[C@@H](O)[C@@H](O[C@H]1[C@H](O)[C@H]2O)O[C@@H]7CO)O[C@@H]6CO)O[C@@H]5CO)O[C@@H]4CO)O[C@@H]3CO	inactive	–
CC(C)CC(C)O (centres undefined)	inactive	–
CCCCN1C(=O)[C@@H]([C@H](O)C2CCCCC2)NC(=O)C12CCN(Cc1ccc(Oc3ccc(C(=O)O)cc3)cc1)CC2	–	1.8 µM (active)
CC(C)c1nnc2ccc(-c3ocnc3-c3cc(F)ccc3F)cn12	inactive	–
CNC(C)=O	inactive	–
OCCNCCO	inactive	–
C=CN1CCCC1=O	inactive	–
CCCCCCCCN(C)C	inactive	–
c1ccc2ncccc2c1	inactive	–
CCCCCCOC(=O)CC(CC(=O)OCCCCCC)(OC(=O)CCC)C(=O)OCCCCCC	inactive	–
CCc1cccc(CC)c1N	inactive	–
O=C1CN(N=Cc2ccc([N+](=O)[O-])o2)C(=O)N1	inactive	–
CCCC(CCC)C(=O)O	inactive	–
Cc1ncc([C@@H](CCCCCCc2ccc3c(n2)NCCC3)CC(=O)O)cn1	inactive	–
CCCCCCCCCCCCCCCCOS(=O)(=O)O	inactive	–
CCN(CC)C(=S)SSC(=S)N(CC)CC	inactive	–
